# Shown is part of a subset that was picked to be rich in hits.
# Dicer inh: blocks human Dicer maturation of pre-miR-21 | Q9UPY3 | z-score at 25 µM | cat-ELCCA pre-miR-21 Dicer processing, chemiluminescence; active compounds read high | hit rate 6% among 47,000; in the data active = z-score above about 3, passing the limit was not always enough;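 also: plate controls were vehicle for no effect and no enzyme for full effect; higher signal means more uncleaved substrate so more Dicer inhibition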
# * hit, by the source's call.
SMILES,Dicer inh
CC(C)c1ccc(N2C(=O)C3C4C=CC(CC4)C3C2=O)cc1 (centres undefined),3.5*
CCOC(=O)Nc1nc2ccc(OC)cc2s1,5.7
CSc1ccccc1NC(=O)c1nn2c(c1Cl)NC(c1ccco1)CC2C(F)(F)F (centres undefined),4.4*
O=C(O)CC(CC(=O)O)c1ccc(Cl)cc1,1.3
COC(=O)c1c(C)nc(C)c2c(=O)oc3ccccc3c12,0.08
COc1ccc(C(=O)Oc2cccc3cccnc23)cc1Cl,4.4*
CCOc1ccc(C2/C(=C(\O)c3ccc(C)cc3)C(=O)C(=O)N2CCCOC)cc1 (centres undefined),-1.4
O=C(Nc1ccc(C(F)(F)F)cc1)N1CCCc2ccccc21,0.59
Cc1cc2n(n1)C(c1ccc(C(=O)O)cc1)Nc1c(C)cccc1-2 (centres undefined),2.4
CCSCCOC(=O)C1=C(C)NC2=C(C(=O)CCC2)C1c1ccc(CC)cc1 (centres undefined),2.5
CCOC(=O)C(C)c1ccc2cc(OC)ccc2c1 (centres undefined),4.6*
COc1cc(C2C3=C(CCCC3=O)N(C)C3=C2C(=O)CCC3)ccc1O,-0.05
O=C(C1CC(c2ccc(Cl)cc2)=NO1)N1CCOCC1 (centres undefined),0.16
COC(=O)c1c(C)oc2ccc(OC(=O)c3ccc(Br)cc3)cc12,1.6
COC(=O)c1c(C)oc2cc(Br)c(OCc3ccccc3)cc12,2.4
CCOC(=O)N1CCC(N2CCN(S(C)(=O)=O)CC2)CC1,5*
O=C(O)CSCC(=O)NCc1csc2ccc(Cl)cc12,-2.4
CCOC(=O)N1CCN(C2CC(=O)N(c3ccc(Cl)cc3)C2=O)CC1 (centres undefined),-0.77
CCOC(=O)C1CN(C2CCCCC2)C(=O)C1=O (centres undefined),5.1*
O=S(=O)(O)c1ccc2nc(-c3ccccc3)[nH]c2c1,0.87
C=CCc1cccc(C2N(C)c3ccccc3N2C)c1O,-3.1
CCN=c1cc(N)n(CC)c2sc(C(=O)OCC)c(N)c12,-1.3
COc1ccc2c(c1)CCc1sc(NC(=O)c3ccco3)nc1-2,3.1*
CCOC(=O)CSC(=S)NCc1ccccc1,-1.5
O=C(NC1=NCCS1)c1cccs1,-1.1
SMILES,Dicer inh
O=C(COc1ccc(Cl)cc1)N1CCN(Cc2ccc3c(c2)OCO3)CC1,0.41
O=C(/C=C(/CC(=O)c1ccccc1)c1ccccc1)c1ccc(F)cc1,0.71
CCN(CC)CCn1c(NCc2ccc(C)cc2)nc2ccccc21,0.08
Cc1ccc(C)n1-c1ccc(C2(O)CCSc3ccccc32)cc1 (centres undefined),2.4
COc1ccc(OC)c(NC(=O)C(=O)NN)c1,-1.4
O=C(OCc1nc2ccccc2s1)c1ccc([N+](=O)[O-])o1,-0.88
CC(C#N)(Nc1ccccc1)c1ccncc1 (centres undefined),3.4*
CC1=CC(C)C2(CO)COC(c3ccc4c(c3)OCO4)C1C2C (centres undefined),-1.3
CCc1c(C)sc(NC(=O)c2cc3n(n2)C(C(F)(F)F)CC(c2ccco2)N3)c1C#N (centres undefined),4*
CO/C(N)=N/C(=S)Nc1ccccc1,-0.79
COCc1cc(=O)[nH]c(SC2CC(=O)N(c3ccc(N4CCOCC4)cc3)C2=O)n1 (centres undefined),-0.08
Cc1ccc(C(=O)CN2/C(=C(/O)c3ccccc3)C(=O)c3ccccc3S2(=O)=O)c(C)c1,-0.63
N/C(=N\OC(=O)c1cnn(-c2ccc(Cl)cc2)c1C(F)(F)F)c1ccc(C(F)(F)F)cc1,-2.2
O=c1c(-c2ccc3c(c2)OCCO3)coc2cc(O[C@@H]3O[C@@H](CO)[C@H](O)[C@@H](O)[C@@H]3O)ccc12,1.1
N/C(=N/S(=O)(=O)c1cc(C(F)(F)F)cc(C(F)(F)F)c1)c1ccc(Cl)cc1,1.9
CCCC(=O)N(c1ccc2oc(=O)sc2c1)S(=O)(=O)c1cc(OC)ccc1OC,2.6
O=C(c1c2oc(-c3ccccc3)ccc-2c2ccccc12)C(F)(F)F,2.7
COc1ccc(OC)c(C2Oc3c(OC)cccc3C3CC(c4ccccc4O)=NN32)c1 (centres undefined),0.8
O=C(O)c1cccc(Cn2ccc([N+](=O)[O-])n2)c1,-1.4
COc1ccc(/C(O)=C2/C(=O)C(=O)N(CCCN(C)C)C23C(=O)N(C)c2ccccc23)cc1 (centres undefined),3.7*
CCCCC(Nc1ncnc2ccc(Br)cc12)C(=O)O (centres undefined),3.9*
CCOC(=O)C(NC(=O)c1ccccc1Cl)(Nc1cc(C)on1)C(F)(F)F (centres undefined),0.4
Cc1c(S(=O)(=O)NC2CCCCNC2=O)sc2ccc(Cl)cc12 (centres undefined),1.3
CN1C(=O)C2(/C(=C(/O)c3ccccc3)C(=O)C(=O)N2CCN2CCOCC2)c2ccccc21 (centres undefined),5.4*
C/C(=N\O)c1ccn(S(=O)(=O)c2ccc(Cl)cc2)c1,0.09
SMILES,Dicer inh
CCOc1ccccc1N1C(=O)C2C3c4ccccc4C(C(=O)O)(c4ccccc43)C2C1=O (centres undefined),1.4
CS(=O)(=O)c1ccc2nc(NC(=O)Oc3ccccc3)sc2c1,2.5
CCCCc1c(C)nc(C2CC2)[nH]c1=O,1.6
CCOc1nc(C)ccc1-c1noc(-c2ccc(OC)c(OC)c2)n1,0.4
COc1ccc(-c2noc(COc3ccccc3)n2)cc1OC,0.69
Cc1ccc(S(=O)(=O)Nc2cc(S(=O)(=O)c3ccc(C)cc3)c(O)c3cccnc23)cc1,-0.59
O=C(CN1C2=NCCN2c2ccccc21)c1cccc(Br)c1,3
Cc1cccc(C)c1NS(=O)(=O)c1ccc(NS(=O)(=O)c2ccccc2)cc1,0.87
CCCc1cc(=O)[nH]c(SCc2ccccc2Cl)n1,-3.9
COc1ccc(N2CCN(C(=O)c3cc4n(n3)C(C(F)(F)F)CC(c3ccco3)N4)CC2)cc1 (centres undefined),0.83
Cc1cc(Cc2ccc(Cl)cc2)c(=O)[nH]n1,-0.59
Cc1ccn2c(-c3csc(Nc4ccc(S(=O)(=O)Nc5cc(C)on5)cc4)n3)c(C)nc2c1,2.7
CC1(C)Cc2c(c(-c3ccco3)nc3sc4c(NC5CCCCC5)ncnc4c23)CO1,2
Brc1ccc(-c2ccc(/C=C/c3nc4ccccc4o3)o2)cc1,8.2*
O=C(O)Cc1csc2ccc(Cl)cc12,0.54
Cc1[nH]c2ccccc2c1C(=O)CSc1nnc(Cc2cccs2)n1C,3.4*
O=S(=O)(c1ccc(Cl)cc1)N1CCN(c2cccc(Cl)c2)CC1,3.1*
Cc1[nH]nc2c1C(c1ccccc1)C(C#N)=C(N)O2 (centres undefined),-1.2
CC(C)S(=O)(=O)c1csc(C(=O)O)c1N,-0.43
Cc1csc(C(=O)O/N=C(\N)c2ccc(Cl)cc2)c1Cl,-0.67
Cc1cccc(Cl)c1NC(=S)NN,1.1
Cc1ccc(OCCSc2nc3ccccc3n2CCO)cc1,-0.89
O=C(c1ccc(N2CCOCC2)nc1)N1CCOCC1,0.43
CC(C)(C)NC(=S)N/N=C/c1c(Cl)cccc1Cl,-2
C=CCOC(=O)C1=C(C)NC2=C(C(=O)CCC2)C1c1cc2c(cc1Cl)OCO2 (centres undefined),-0.68
SMILES,Dicer inh
O=C1/C(=C/c2ccc(Cl)cc2)CC/C1=C\c1ccc(Cl)cc1,-0.47
CCOC(=O)c1c(NC(=O)COC(=O)CN2C(=O)C(=O)c3ccccc32)sc2c1CCCC2,0.72
CC1=C(C(=O)OCC2CCCO2)C(c2ccccc2OCc2ccccc2)C2=C(CCCC2=O)N1 (centres undefined),3.6*
COCCOC(=O)C1=C(C)NC2=C(C(=O)CC(c3cccs3)C2)C1c1ccc(O)cc1 (centres undefined),3*
COC(=O)c1scc(C)c1-n1c(C)ccc1C,-1.4
O=c1c(-c2ccccc2)coc2cc(OCc3ccc(F)cc3)ccc12,-0.71
Cn1nnnc1SCCNCc1cc(Br)ccc1OCc1ccccc1,0.99
COc1ccc(C2SCCN2S(=O)(=O)c2ccc(Br)cc2)cc1 (centres undefined),3.7*
Clc1cc(Cl)cc(-c2nc(SCc3ccc(Cl)cc3Cl)n[nH]2)c1,-1.6
COCCCn1c(-c2ccc(C(C)(C)C)cc2)n[nH]c1=S,1.1
COC(=O)c1ccc(C(=O)OC)c(NC(=O)C2CC3CCC2C3)c1 (centres undefined),4.3*
COc1cc(C)ccc1S(=O)(=O)n1cnc2cc(C)c(C)cc21,0.78
Nc1nc(-c2cccnc2)nn1S(=O)(=O)c1ccccc1,0.34
Cc1ccc(-c2cc(=O)[nH]c(Nc3nc(C)c4ccccc4n3)n2)cc1,-1.2

# From PubChem
